Laboratory results published in PubChem BioAssay (Tox21).
Records with an inconclusive call do not appear. Active and inactive are the calls of the source. Unless noted, the call rests on the fitted dose curve; in most records, active means well fitted curve in the direction sought with a large enough effect in the repeat runs; inconclusive means weak or mixed curves; inactive means no such curve, though single readings can be large; an effect the other way counts as inactive or inconclusive.

Legend:
[1] = qHTS assay for small molecules that induce genotoxicity in human embryonic kidney cells expressing luciferase-tagged ATAD5 (AID 651632); further: nearly all actives have a fitted effect of over 15% in size; further: potency means the concentration at half of the fitted maximal effect
Method in brief: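 Quantitative HTS in HEK293T expressing luciferase-tagged ATAD5, whose levels rise upon DNA damage. Exposure ran 16 hr at 37C and 5% CO2, with luminescence read 30 min after Amplite addition at room temperature.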

[2] = qHTS assay for small molecule agonists of the p53 signaling pathway - cell viability (AID 651633; calls by dose curve; further: nearly all actives have a fitted effect of over 30% in size; further: potency means the concentration at half of the fitted maximal effect)
Method in brief: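 Viability counter-read: CellTiter-Glo luminescence (30 min, room temperature) in the same p53RE-bla plates. These plates had been exposed to compounds for 16 h at 37 C.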

[3] = qHTS assay for small molecules that induce genotoxicity in human embryonic kidney cells expressing luciferase-tagged ATAD5 - cell viability (AID 651634; calls by dose curve; further: nearly all actives have a fitted effect of over 25% in size)
Method in brief: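 After 15.5 hr incubation with compound at 37C, 5% CO2, HEK293T ATAD5-luciferase cells received CellTiter-Fluor reagent; fluorescence intensity was quantified following 30 min at 37C.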

[4] = qHTS assay for small molecule disruptors of the mitochondrial membrane potential - cell viability (AID 720634; calls by dose curve;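 further: human HepG2 liver cancer cells; series mostly up to about 83 µM; nearly all actives have a fitted effect of over 20% in size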)
Method in brief: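 ATP-based luminescent viability readout (CellTiter-Glo, 30 min, room temperature) in HepG2 cells multiplexed with the m-MPI membrane potential dye; compound exposure lasted 1 hr at 37 C.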

[5] = qHTS assay for small molecule disruptors of the mitochondrial membrane potential (AID 720635); further: potency means the concentration at half of the fitted maximal effect
Method in brief: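 Mitochondrial membrane potential tracked with Mito-MPS dye, red aggregates (ex 540/em 590 nm) against green monomers (ex 490/em 535 nm). Compound treatment 1 hr at 37C, dye 30 min in HepG2.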

[6] = qHTS assay to test for compound auto fluorescence at 590 nm (red) in HepG2 cells (AID 720674)
Method in brief: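 Red autofluorescence (Ex/Em 540/590 nm, Rose Bengal sodium equivalents) was measured in HepG2 cells, 2,000 per well in MEM plus 10% FBS, plated overnight at 37 C. Readings were taken 1 hr after adding 23 nL compound or DMSO, at 37 C and 5% CO2.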

[7] = qHTS assay to test for compound auto fluorescence at 535 nm (green) in HepG2 cells (AID 720675)
[8] = qHTS assay to test for compound auto fluorescence at 460 nm (blue) in HEK293 cells (AID 720678)
Method in brief: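 Intrinsic compound fluorescence is recorded in live HEK293 cultures after overnight incubation at 37C, 5% CO2, using excitation 405 nm and emission 460 nm. Values are referenced to triamterene.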

[9] = qHTS assay to test for compound auto fluorescence at 590 nm (red) in HEK293 cells (AID 720679)
Method in brief: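 Red autofluorescence, HEK293 cells: 2,000 cells/well; attach 4-5 hr 37C; add 23 nL cpd or DMSO; incubate o/n 37C 5% CO2; read Ex540/Em590; Rose Bengal sodium reference.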

[10] = qHTS assay to test for compound auto fluorescence at 535 nm (green) in HEK293 cells (AID 720680)
[11] = qHTS assay to test for compound auto fluorescence at 460 nm (blue) in HEK293 cell free culture (AID 720681)
Method in brief: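 Blue fluorescence (Ex 405/Em 460 nm, triamterene-equivalent) was read immediately after pin transfer of compound or DMSO into medium (DMEM, 10% FBS) without cells.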

[12] = qHTS assay to test for compound auto fluorescence at 535 nm (green) in HEK293 cell free culture (AID 720682)
Method in brief: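 No cells present: wells hold DMEM supplemented with 10% FBS, into which compound or vehicle is pinned. Green emission is then recorded (485 nm excitation, 535 nm emission) and scaled to fluorescein.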

[13] = qHTS assay to test for compound auto fluorescence at 590 nm (red) in HEK293 cell free culture (AID 720683)
Method in brief: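 Red-channel autofluorescence of compounds in culture medium (DMEM, 10% FBS), no cells, measured at 540/590 nm. Rose Bengal sodium is the reference fluorophore for equivalence.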

[14] = qHTS assay to test for compound auto fluorescence at 590 nm (red) in HepG2 cell free culture (AID 720684)
Method in brief: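 Cell-free; medium MEM + 10% FBS; compound or DMSO added by pintool; read Ex 540/Em 590 nm; Rose Bengal sodium as red reference fluorophore.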

[15] = qHTS assay to test for compound auto fluorescence at 460 nm (blue) in HepG2 cell free culture (AID 720685)
Method in brief: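 Cell-free plates of MEM plus 10% FBS received 23 nL compound or DMSO vehicle; blue-channel (405/460 nm) intensity scored against triamterene as reference fluorophore.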

[16] = qHTS assay to test for compound auto fluorescence at 535 nm (green) in HepG2 cell free culture (AID 720686)
[17] = qHTS assay to test for compound auto fluorescence at 460 nm (blue) in HepG2 cells (AID 720687)
Method in brief: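 Blue-channel autofluorescence (Ex/Em 405/460 nm, triamterene-equivalent) was measured after 1 hr compound exposure at 37 C, 5% CO2. Cells were HepG2, plated overnight at 37 C in MEM plus 10% FBS.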

[18] = molecular target: Glucocorticoid receptor (Homo sapiens) (UniProt P04150); test: qHTS assay to identify small molecule agonists of the glucocorticoid receptor (GR) signaling pathway (AID 720691; active means well fitted activation curve with a large enough effect in the signal ratio in the repeat runs, not every such curve was filed as active; the % refers to the signal ratio)
Chain of Glucocorticoid receptor (Homo sapiens) (P04150 whole entry, looked up): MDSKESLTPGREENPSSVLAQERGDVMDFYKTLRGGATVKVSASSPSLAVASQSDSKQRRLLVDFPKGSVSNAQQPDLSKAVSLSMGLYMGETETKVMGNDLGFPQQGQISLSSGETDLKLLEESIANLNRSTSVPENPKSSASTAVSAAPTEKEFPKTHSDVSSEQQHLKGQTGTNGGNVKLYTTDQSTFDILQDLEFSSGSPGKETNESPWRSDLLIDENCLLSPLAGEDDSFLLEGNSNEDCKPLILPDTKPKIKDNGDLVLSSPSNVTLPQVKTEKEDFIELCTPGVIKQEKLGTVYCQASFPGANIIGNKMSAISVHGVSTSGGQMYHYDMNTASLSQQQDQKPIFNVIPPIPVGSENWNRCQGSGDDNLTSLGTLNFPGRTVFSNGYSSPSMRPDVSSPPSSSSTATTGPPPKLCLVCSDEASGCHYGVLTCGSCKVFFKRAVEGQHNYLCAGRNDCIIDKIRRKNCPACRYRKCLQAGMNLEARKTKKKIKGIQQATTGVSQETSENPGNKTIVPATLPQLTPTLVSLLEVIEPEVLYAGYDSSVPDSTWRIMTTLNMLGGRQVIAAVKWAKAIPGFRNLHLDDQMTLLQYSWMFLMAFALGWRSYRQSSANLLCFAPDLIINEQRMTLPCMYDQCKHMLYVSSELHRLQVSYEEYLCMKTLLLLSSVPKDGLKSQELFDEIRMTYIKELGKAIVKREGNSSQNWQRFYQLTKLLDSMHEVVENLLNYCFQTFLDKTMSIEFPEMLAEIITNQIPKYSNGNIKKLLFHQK
Method in brief: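 Cells: GR-bla HeLa, endogenous GR with stably integrated GRE-beta-lactamase reporter. Treatment 18 h, 37 C, compounds delivered in DMSO. Detection via LiveBLAzer B/G FRET substrate, 2 h RT, fluorescence intensity.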

[19] = qHTS assay for small molecule agonists of the p53 signaling pathway (AID 651631; calls by dose curve; further: nearly all actives have a fitted effect of over 15% in size)
Method in brief: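 Agonist mode screen using a stably integrated beta-lactamase gene under p53 response elements in HCT-116 cells. Compound exposure lasts 16 h at 37 °C; fluorescence intensity is measured following 2 h FRET substrate loading.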

[20] = molecular target: Glucocorticoid receptor (Homo sapiens) (UniProt P04150); test: qHTS assay to identify small molecule antagonists of the glucocorticoid receptor (GR) signaling pathway (AID 720692; active means well fitted inhibition curve with a large enough effect in the signal ratio in the repeat runs, not every such curve was filed as active; the % refers to the signal ratio)
Method in brief: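 Quantitative HTS in antagonist format: HeLa cells expressing endogenous GR and a stably integrated GRE-bla reporter, stimulated with 5 nM dexamethasone (final) alongside test compounds for 18 h.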
On the % scale 0 is the no-effect control and ±100 the full control effect.

O=C(O)CN(CCN(CC(=O)O)CC(=O)O)CCN(CC(=O)O)CC(=O)O
inactive: Potency [2] | Potency [3] | Potency [4] | Potency [5] | outcome [6] | outcome [7] | outcome [8] | outcome [9] | outcome [10] | outcome [11] | outcome [12] | outcome [13] | outcome [14] | outcome [15] | outcome [16] | outcome [17] | Potency [18]
active: Potency [1] 26.6 µM

C=CCCC=C
inactive: Potency [19] | Potency [1] | Potency [3] | Potency [4] | outcome [6] | outcome [7] | outcome [8] | outcome [9] | outcome [10] | outcome [12] | outcome [13] | outcome [14] | outcome [15] | outcome [16] | outcome [17]

CC(=O)Nc1ccc(C)c(Cl)c1
inactive: Potency [19] | Potency [1] | Potency [3] | Potency [4] | outcome [6] | outcome [7] | outcome [8] | outcome [10] | outcome [11] | outcome [13] | outcome [14] | outcome [15] | outcome [16] | Potency [18] | Potency [20]

CN1CCN(c2c(F)cc3c(=O)c(C(=O)O)cn(CCF)c3c2F)CC1
inactive: Potency [19] | Potency [2] | Potency [4] | Potency [5] | outcome [6] | outcome [7] | outcome [8] | outcome [9] | outcome [10] | outcome [11] | outcome [12] | outcome [13] | outcome [14] | outcome [15] | outcome [16] | outcome [17] | Potency [20]

CO[Si](C)(C)OC
inactive: Potency [19] | Potency [2] | Potency [4] | outcome [6] | outcome [7] | outcome [8] | outcome [9] | outcome [10] | outcome [11] | outcome [12] | outcome [13] | outcome [14] | outcome [15] | outcome [16] | outcome [17] | Potency [18] | Potency [20]

Cc1ncc(CO)c(CN)c1O
inactive: Potency [19] | Potency [1] | Potency [3] | Potency [4] | outcome [6] | outcome [7] | outcome [8] | outcome [9] | outcome [10] | outcome [11] | outcome [13] | outcome [14] | outcome [15] | outcome [16] | outcome [17]

ClC(Cl)Cl
inactive: Potency [19] | Potency [2] | Potency [3] | Potency [4] | Potency [5] | outcome [6] | outcome [7] | outcome [8] | outcome [10] | outcome [11] | outcome [12] | outcome [13] | outcome [14] | outcome [15] | outcome [16] | outcome [17] | Potency [18] | Potency [20]

CCN[C@H]1CN(CCCOC)S(=O)(=O)c2sc(S(N)(=O)=O)cc21
inactive: Potency [19] | Potency [1] | Potency [3] | Potency [4] | Potency [5] | fluorescence, relative to Rose Bengal [6] -0.145% [at 18.6 µM] | fluorescence, % of fluorescein control [7] -0.244% [at 18.6 µM] | fluorescence, % of triamterene [8] 0.009% [at 18.6 µM] | fluorescence, % of fluorescent control [9] 0.0594% [at 18.6 µM] | fluorescence, % of fluorescein [10] -0.0786% [at 18.6 µM] | fluorescence, % of fluorescent control [11] 0.113% [at 18.6 µM] | fluorescence, % of fluorescent control [13] -0.021% [at 18.6 µM] | fluorescence, % of Rose Bengal [14] 0.0022% [at 18.6 µM] | fluorescence, % of fluorescent control [15] -0.0073% [at 18.6 µM] | fluorescence, % of fluorescein control [16] 0.0136% [at 18.6 µM] | fluorescence, % of fluorescent control [17] -0.117% [at 18.6 µM] | Potency [18]

CC(=O)OC(C)OC(C)=O
inactive: Potency [19] | Potency [1] | Potency [3] | Potency [4] | Potency [5] | outcome [6] | outcome [7] | outcome [8] | outcome [9] | outcome [10] | outcome [11] | outcome [13] | outcome [14] | outcome [15] | outcome [16] | Potency [18] | Potency [20]

O=C1CCCCCCCCCCC(=O)OCCO1
active: Potency [2] 54.5 µM | Potency [5] 27.3 µM
inactive: Potency [1] | Potency [3] | outcome [6] | outcome [7] | outcome [9] | outcome [10] | outcome [11] | outcome [13] | outcome [14] | outcome [15] | outcome [16] | outcome [17] | Potency [20]

CCCCCCCOC(=O)CCC
inactive: Potency [1] | Potency [2] | Potency [3] | Potency [4] | Potency [5] | outcome [6] | outcome [7] | outcome [8] | outcome [9] | outcome [10] | outcome [11] | outcome [12] | outcome [13] | outcome [14] | outcome [15] | outcome [16] | outcome [17] | Potency [18]

CNCCC(Oc1ccccc1OC)c1ccccc1 (stereo not given)
inactive: Potency [1] | Potency [2] | Potency [4] | Potency [5] | outcome [6] | outcome [7] | outcome [8] | outcome [9] | outcome [10] | outcome [11] | outcome [12] | outcome [13] | outcome [14] | outcome [15] | outcome [16] | outcome [17]

O=C(O)[C@@H](O)[C@H](O)[C@H](O)[C@@H](O)C(=O)O
inactive: Potency [1] | Potency [2] | Potency [4] | Potency [5] | outcome [6] | outcome [7] | outcome [8] | outcome [9] | outcome [10] | outcome [11] | outcome [12] | outcome [13] | outcome [14] | outcome [15] | outcome [16] | outcome [17]

C[C@@H]1CN(c2c(F)c(F)c3c(=O)c(C(=O)O)cn(C4CC4)c3c2F)C[C@H](C)N1
inactive: Potency [1] | Potency [2] | Potency [4] | Potency [5] | outcome [7] | outcome [8] | outcome [10] | outcome [11] | outcome [12] | outcome [13] | outcome [14] | outcome [15] | outcome [16] | outcome [17] | Potency [18] | Potency [20]
